Compound activity: PubChem BioAssay, several laboratories
This is a sample that favours compounds with a hit; in the whole collection about 4.5% have one here.
Rce1 inhib: yeast Rce1p protease inhibitors, primary screen, biochemical, fluorescence, cell-free homogeneous | CAAX prenyl protease 2 (Saccharomyces cerevisiae (strain ATCC 204508 / S288c)), Q03530 | yeast membranes, quenched prenylated peptide cleavage fluorescence | calls only | actives 0.27% (n = 290,000);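 active = fall in fluorescence gain of 50% or more versus controls, with final raw signal at or below 3038400; inconclusive = same 50% fall but final raw signal above 3038400; inactive = fall in fluorescence gain under 50%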;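 note: plate controls were neutral control wells for no effect and wells lacking membranes for full effect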
ALR inh: inhibitors of human ALR sulfhydryl oxidase, primary screen, biochemical, H2O2 detection, HRP-luminol luminescence, single point | actives 3.8% (n = 290,000) | FAD-linked sulfhydryl oxidase ALR (Homo sapiens), P55789 | inhibition, % (no concentration beside the values) | purified ALR, DTT oxidation;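 active = mean replicate inhibition above about 79%, with every replicate also reaching it, limit read from the data; inconclusive = only one of the two criteria met; inactive = mean below limit and not every replicate reaching it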
Rtt109 Vps75: inhibitors of C. albicans Rtt109/Vps75 HAT, primary screen, biochemical, ThioGlo CoA-SH fluorescence, plate reader; actives 0.16% (n = 330,000); purified Rtt109/Vps75, 4 h; inhibition, % at 34.9 µM;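 active = inhibition of at least 50% in every replicate; inconclusive = best replicate reaches 50% inhibition but some replicates fall short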
HDAC3 inh: HDAC3 deacetylase inhibitors, primary screen, biochemical, fluorescence, cell-free homogeneous. Histone deacetylase 3 (Homo sapiens), O15379. recombinant HDAC3, fluorogenic peptide/trypsin coupled. inhibition, % at 8.3 µM. actives 0.15% (n = 320,000); in the data active = inhibition above about 26%, passing the limit was not always enough; inconclusive = no clear call, values can overlap the other calls
Efflux pump inh: inhibitors of Candida efflux pumps in yeast, primary screen, S. cerevisiae, Nile Red, multiplex; AID 485275, 2010; inhibition, % at 10 µM; S. cerevisiae Candida pump triplex; actives 0.44% (n = 330,000);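 active = plate passing quality check with inhibition over a set limit, or well fluorescence over plate mean plus 4 SD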;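 note: Nile Red retained in pooled yeast measured as flow cytometry median fluorescence; 0% = buffer negative control and 100% = Enniatin B positive control; higher means more Nile Red kept so more efflux inhibition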
GRK2 aptamer HTS: compounds blocking aptamer binding on GRK2 – biochemical, human GRK2, bead flow cytometry, HTS, primary screen | Beta-adrenergic receptor kinase 1 (Homo sapiens), P25098 | FAM-aptamer displacement from GRK2 | actives 0.59% (n = 330,000) | inhibition of aptamer binding, % at 10 µM | AID 488847, 2010;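 active = inhibition of aptamer binding above 40%, roughly 3 SD of noise, on plates passing a quality check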;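 note: median bead fluorescence of bound FAM aptamer so fluorescent compounds give negative values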
Target sequence (P25098 whole entry, looked up): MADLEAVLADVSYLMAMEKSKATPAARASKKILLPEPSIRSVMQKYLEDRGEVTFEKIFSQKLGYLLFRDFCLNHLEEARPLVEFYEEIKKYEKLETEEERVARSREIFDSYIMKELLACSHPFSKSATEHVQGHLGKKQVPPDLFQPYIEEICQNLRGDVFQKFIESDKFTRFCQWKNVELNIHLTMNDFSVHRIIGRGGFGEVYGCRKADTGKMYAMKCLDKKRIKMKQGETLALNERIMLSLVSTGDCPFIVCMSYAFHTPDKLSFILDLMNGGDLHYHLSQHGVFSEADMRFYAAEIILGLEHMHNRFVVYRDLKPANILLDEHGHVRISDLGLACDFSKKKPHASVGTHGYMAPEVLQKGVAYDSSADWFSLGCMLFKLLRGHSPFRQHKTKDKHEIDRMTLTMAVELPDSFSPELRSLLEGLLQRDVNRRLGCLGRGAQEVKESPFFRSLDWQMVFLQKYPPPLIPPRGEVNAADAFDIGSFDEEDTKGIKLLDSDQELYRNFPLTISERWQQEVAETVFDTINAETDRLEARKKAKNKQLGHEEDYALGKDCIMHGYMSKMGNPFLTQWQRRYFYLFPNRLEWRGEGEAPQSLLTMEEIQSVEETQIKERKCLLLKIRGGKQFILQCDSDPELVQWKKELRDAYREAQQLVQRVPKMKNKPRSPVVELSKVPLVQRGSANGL
* marks the source's active call; other numbers are inactive results; i = inactive; u = inconclusive; x = not tested or not shown; + = active, no number.

SMILES	Rce1 inhib	ALR inh	Rtt109 Vps75	HDAC3 inh	Efflux pump inh	GRK2 aptamer HTS
Cc1ccc(NC(=O)CCCCCN2C(=O)[C@@H]3Cc4ccccc4CN3C2=O)cc1	i	-4	0	-4	0	0
COc1ccc(N2CCN(C(CNC(=O)c3ccco3)c3cccnc3)CC2)cc1 (stereo not drawn)	i	89*	-6	-5	0	0
CC(NCC(=O)NC(=O)NC1CCCC1)c1ccc(Cl)cc1Cl (stereo not drawn)	i	-1	19	6	0	0
CC[n+]1c(/C=C(\C)OC)sc2ccccc21	x	x	-2	x	x	x
Cc1c(O)nc(SCC(=O)Nc2cccc(C(F)(F)F)c2)n(-c2ccccc2)c1=O	i	99*	-5	8	0	2
O=S(=O)(Nc1cccc(S(=O)(=O)N2CCCCCC2)c1)c1ccc(F)cc1F	x	-5	-2	-4	0	2
Nc1ccc(-c2nc3ccc(N)cc3[nH]2)cc1	u	98*	5	-245	0	0
CCOc1ccc(S(=O)(=O)NCCC(=O)NC2CCCCC2)cc1	i	-8	2	-10	0	0
O=C(CSc1ncccc1-c1nc2ccccc2[nH]1)Nc1ccc2c(c1)OCCO2	i	x	43	x	0	0
CC(C)N1CCN(C(=O)c2ccc([N+](=O)[O-])cc2)CC1	i	-4	x	5	0	1
COc1cc(/C=N/n2cnnc2)ccc1OC(=O)c1ccco1	i	12	x	27*	0	1
O=C(O)/C=C\C(=O)Nc1ccc(N2CCN(c3cccc(Cl)c3)CC2)cc1	i	99*	1	1	0	0
Cc1cccc(S(=O)(=O)Nc2nc3ccccc3nc2Nc2cccc(C(=O)O)c2)c1	i	98*	11	-39	0	6
COc1cc(C(=O)NNC(=O)c2cccn2C)cc(OC)c1OC	i	-3	-1	3	0	2
CCOC(=O)CSc1nc2sc3c(c2c(=O)n1-c1ccc(OCC)cc1)CCN(C)C3	i	94*	1	5	0	0
COc1ccc(CN(C(=O)c2oc3cc(C)ccc3c2C)C2CCS(=O)(=O)C2)cc1OC (stereo not drawn)	i	-14	17	9	0	2
COc1ccc(-c2nc(CS(=O)CC(=O)NCc3ccc4c(c3)OCO4)c(C)o2)cc1 (stereo not drawn)	i	99*	0	1	0	0
N#Cc1ccccc1OCC(=O)Nc1ccccc1C(=O)NC1CC1	x	0	-3	-7	0	0
C(#CCN1CCCC1)CC(c1ccccc1)c1ccccc1	i	4	1	8	0	0
CCN(CC)C(=O)CSc1nc(O)cc(=O)n1-c1ccccc1OC	i	99*	-11	4	0	0
CCCc1cc(=O)[nH]c(SCC(=O)c2cc(C)n(C3CC3)c2C)n1	i	2	4	-7	0	0
CCN(C(=O)COC(=O)/C=C/c1ccc(O)c(OC)c1)C1CCS(=O)(=O)C1 (stereo not drawn)	i	98*	-1	12	0	3
O=[N+]([O-])c1ccc(Cl)c2c1C1C=CCC1C(c1ccccn1)N2 (stereo not drawn)	i	-20	11	8	0	1
O=C(CSc1cnc2ccccc2n1)c1ccc(F)cc1	i	97*	-6	15	0	0
Cn1c(CNC(=O)CCNC(=O)c2ccc(F)c(F)c2)cc(=O)n(C)c1=O	i	-2	11	0	0	0
SMILES	Rce1 inhib	ALR inh	Rtt109 Vps75	HDAC3 inh	Efflux pump inh	GRK2 aptamer HTS
CCOC(=O)c1ccc(N/C=C/C(=O)C(C)(C)C)cc1	i	-4	-6	2	0	0
O=C(NCc1ccco1)c1nn2c(C(F)(F)F)cc(-c3cccs3)nc2c1Br	i	28	0	1	0	19
Cc1ccc(S(=O)(=O)c2ccc([N+](=O)[O-])cn2)cc1	i	89*	-8	-11	0	4
CCOc1ccc(CNC(=O)c2ccccc2NC(=O)C2=CSCCO2)cc1	i	5	-1	-6	-1	0
Cc1ccc(/C=C2/Sc3ccc(C(=O)NCCN4CCOCC4)cc3NC2=O)cc1	i	-4	-4	-2	0	1
CC(=O)Nc1ccc(SCC(=O)N2CCN(S(=O)(=O)c3ccccc3)CC2)cc1	x	98*	29	12	0	0
COc1ccc(NC(=O)CSc2nnc(NC(=O)C3CCC3)s2)c(OC)c1	i	-4	-2	6	0	0
CC(=O)Nc1ccc(S[C@@H](CCN2CC[C@H](C(C)(C)C)CCC2=O)c2ccccc2)cc1	x	97*	19	16	0	5
OCC[C@@H]1C[C@@H](O)[C@H](O)[C@@]2(Cc3ccccc3CCO2)O1	i	0	-5	-9	0	1
CC1=C(C(=O)N2CCN(c3cc(C)ccc3C)CC2)C2(CCCCC2)OC1=O	i	87*	9	-2	0	0
COc1ccc(N=C(N(C)C)P(=O)(N(C)C)N(C)C)cc1	i	99*	-7	-1	0	11
Cc1cc(Cl)ccc1OCc1nc(-c2ccc(O)cc2)n[nH]1	i	98*	18	16	0	3
N#Cc1cnn2cc(-c3ncc(C(F)(F)F)cc3Cl)cnc12	i	85*	-6	3	0	0
CCCC(=O)OCCNc1cc(SCc2ccco2)c2nonc2c1[N+](=O)[O-]	i	-5	14	u	0	8
COCCNC(=O)CS(=O)Cc1nc(-c2ccc(OC)cc2)oc1C (stereo not drawn)	i	99*	-6	2	0	1
CCc1noc(C)c1C(=O)N1CCC(CCC(=O)Nc2cccc(C)c2)CC1	i	-6	9	-9	0	0
C#CCOCCOCCOCCNc1nc(N2CCN(C(=O)CCCCCCCCCCNC(=O)[C@@H](CCSC)n3cc(CCO)nn3)CC2)nc(N2CCN(C(=O)CCCCCCCCCCNC(=O)[C@H]([C@@H](C)CC)n3cc(CCCCN=C(N)N)nn3)CC2)n1	x	-2	-3	20	0	0
CC(C)c1ccc(NC(=O)C2CCC(CNC(=O)[C@@H]3Cc4ccccc4CN3)CC2)cc1 (stereo partly drawn)	i	6	8	-3	0	0
O=C(CC12CC3CC(CC(C3)C1)C2)Nc1nncs1	i	-6	8	-3	0	0
COc1cc(/C=C/C(=O)O)cc(S(=O)(=O)NNC(=O)c2ccc3c(c2)OCO3)c1OC	x	90*	5	-3	0	9
